Where a chain is given by its changes, count along the chain named. In all, about 16,000 sequences were measured (“ka relative to ugcaugu”: median about 0.0091, highest 2% from about 0.032 on). For the sample, the highest values were picked, then their nearest neighbours and some sequences at random.
T1: RBFOX1 RRM (Homo sapiens, UniProt Q9NWB1 109-208)
T1 sequence: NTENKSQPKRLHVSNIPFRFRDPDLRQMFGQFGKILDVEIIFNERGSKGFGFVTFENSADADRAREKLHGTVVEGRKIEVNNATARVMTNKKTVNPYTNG

B1: UAGUGAU (DNA:RNA)
RNA: GGGAGACCGGAAUUCAGAUUGUCCUAGUGAUUUAAAUCCCGUCGUAGCCACCA
DNA 1: CAATCTGAATTCCGGTCTCCC
DNA 2: TGGTGGCTACGACGGGATT
B2: CACUUCG (DNA:RNA)
RNA: B1 RNA with U25C, G27C, G29U, A30C, U31G
DNA 1: CAATCTGAATTCCGGTCTCCC
DNA 2: TGGTGGCTACGACGGGATT
B3: GUCUGUU (DNA:RNA)
RNA: B1 RNA with U25G, A26U, G27C, A30U
DNA 1: CAATCTGAATTCCGGTCTCCC
DNA 2: TGGTGGCTACGACGGGATT
B4: GGGUUAG (DNA:RNA)
RNA: B1 RNA with U25G, A26G, G29U, U31G
DNA 1: CAATCTGAATTCCGGTCTCCC
DNA 2: TGGTGGCTACGACGGGATT
B5: CUGAUGG (DNA:RNA)
RNA: B1 RNA with U25C, A26U, U28A, G29U, A30G, U31G
DNA 1: CAATCTGAATTCCGGTCTCCC
DNA 2: TGGTGGCTACGACGGGATT
B6: AGAACUG (DNA:RNA)
RNA: GGGAGACCGGAAUUCAGAUUGUCCAGAACUGUUAAAUCCCGUCGUAGCCACCA
DNA 1: CAATCTGAATTCCGGTCTCCC
DNA 2: TGGTGGCTACGACGGGATT
B7: GCAAAGC (DNA:RNA)
RNA: B6 RNA with A25G, G26C, C29A, U30G, G31C
DNA 1: CAATCTGAATTCCGGTCTCCC
DNA 2: TGGTGGCTACGACGGGATT
B8: UUGCGGA (DNA:RNA)
RNA: B1 RNA with A26U, U28C, A30G, U31A
DNA 1: CAATCTGAATTCCGGTCTCCC
DNA 2: TGGTGGCTACGACGGGATT
B9: GGGGGCU (DNA:RNA)
RNA: B1 RNA with U25G, A26G, U28G, A30C
DNA 1: CAATCTGAATTCCGGTCTCCC
DNA 2: TGGTGGCTACGACGGGATT
B10: GGGCUUU (DNA:RNA)
RNA: B6 RNA with A25G, A27G, A28C, C29U, G31U
DNA 1: CAATCTGAATTCCGGTCTCCC
DNA 2: TGGTGGCTACGACGGGATT
B11: GGGGCUU (DNA:RNA)
RNA: B6 RNA with A25G, A27G, A28G, G31U
DNA 1: CAATCTGAATTCCGGTCTCCC
DNA 2: TGGTGGCTACGACGGGATT
B12: CGGCUUU (DNA:RNA)
RNA: B6 RNA with A25C, A27G, A28C, C29U, G31U
DNA 1: CAATCTGAATTCCGGTCTCCC
DNA 2: TGGTGGCTACGACGGGATT
B13: GGCUUUU (DNA:RNA)
RNA: B6 RNA with A25G, A27C, A28U, C29U, G31U
DNA 1: CAATCTGAATTCCGGTCTCCC
DNA 2: TGGTGGCTACGACGGGATT
B14: GCGGGCU (DNA:RNA)
RNA: B1 RNA with U25G, A26C, U28G, A30C
DNA 1: CAATCTGAATTCCGGTCTCCC
DNA 2: TGGTGGCTACGACGGGATT
B15: CCGGGCU (DNA:RNA)
RNA: B1 RNA with U25C, A26C, U28G, A30C
DNA 1: CAATCTGAATTCCGGTCTCCC
DNA 2: TGGTGGCTACGACGGGATT
B16: CGGGCUU (DNA:RNA)
RNA: B6 RNA with A25C, A27G, A28G, G31U
DNA 1: CAATCTGAATTCCGGTCTCCC
DNA 2: TGGTGGCTACGACGGGATT
B17: CGGGGCU (DNA:RNA)
RNA: B1 RNA with U25C, A26G, U28G, A30C
DNA 1: CAATCTGAATTCCGGTCTCCC
DNA 2: TGGTGGCTACGACGGGATT
B18: GUGGGCU (DNA:RNA)
RNA: B1 RNA with U25G, A26U, U28G, A30C
DNA 1: CAATCTGAATTCCGGTCTCCC
DNA 2: TGGTGGCTACGACGGGATT
B19: CGUCAGA (DNA:RNA)
RNA: B6 RNA with A25C, A27U, A28C, C29A, U30G, G31A
DNA 1: CAATCTGAATTCCGGTCTCCC
DNA 2: TGGTGGCTACGACGGGATT
B20: GGAGUGG (DNA:RNA)
RNA: B6 RNA with A25G, A28G, C29U, U30G
DNA 1: CAATCTGAATTCCGGTCTCCC
DNA 2: TGGTGGCTACGACGGGATT
B21: ACAUGGG (DNA:RNA)
RNA: B6 RNA with G26C, A28U, C29G, U30G
DNA 1: CAATCTGAATTCCGGTCTCCC
DNA 2: TGGTGGCTACGACGGGATT
B22: CCUAGUG (DNA:RNA)
RNA: B6 RNA with A25C, G26C, A27U, C29G
DNA 1: CAATCTGAATTCCGGTCTCCC
DNA 2: TGGTGGCTACGACGGGATT
B23: AAUUAGC (DNA:RNA)
RNA: B1 RNA with U25A, G27U, G29A, A30G, U31C
DNA 1: CAATCTGAATTCCGGTCTCCC
DNA 2: TGGTGGCTACGACGGGATT
B24: UUUAACA (DNA:RNA)
RNA: B6 RNA with A25U, G26U, A27U, C29A, U30C, G31A
DNA 1: CAATCTGAATTCCGGTCTCCC
DNA 2: TGGTGGCTACGACGGGATT
B25: GGGACGU (DNA:RNA)
RNA: B6 RNA with A25G, A27G, U30G, G31U
DNA 1: CAATCTGAATTCCGGTCTCCC
DNA 2: TGGTGGCTACGACGGGATT
B26: CGGGUGC (DNA:RNA)
RNA: B6 RNA with A25C, A27G, A28G, C29U, U30G, G31C
DNA 1: CAATCTGAATTCCGGTCTCCC
DNA 2: TGGTGGCTACGACGGGATT
B27: GGGUGCU (DNA:RNA)
RNA: B1 RNA with U25G, A26G, A30C
DNA 1: CAATCTGAATTCCGGTCTCCC
DNA 2: TGGTGGCTACGACGGGATT
B28: CCGGUGC (DNA:RNA)
RNA: B1 RNA with U25C, A26C, U28G, G29U, A30G, U31C
DNA 1: CAATCTGAATTCCGGTCTCCC
DNA 2: TGGTGGCTACGACGGGATT
B29: GGGGUGC (DNA:RNA)
RNA: B6 RNA with A25G, A27G, A28G, C29U, U30G, G31C
DNA 1: CAATCTGAATTCCGGTCTCCC
DNA 2: TGGTGGCTACGACGGGATT
B30: GGGUGCG (DNA:RNA)
RNA: B1 RNA with U25G, A26G, A30C, U31G
DNA 1: CAATCTGAATTCCGGTCTCCC
DNA 2: TGGTGGCTACGACGGGATT
B31: AGGGUGC (DNA:RNA)
RNA: B6 RNA with A27G, A28G, C29U, U30G, G31C
DNA 1: CAATCTGAATTCCGGTCTCCC
DNA 2: TGGTGGCTACGACGGGATT

What follows are binders tested against T1, RBFOX1 RRM (assay: EMSA; HiTS-Eq, 1 nM pool, 10 min; buffer printed only for the single-RNA assays: 10 mM Tris pH 7.5, 150 mM NaCl, 3.4 mM EDTA, 0.001% NP-40, 30 C). Settings: tags: His6 N-terminal (pET28a); label: 5' 32P.
In short: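 Relative association constants, normalised to the cognate motif, were derived by comparing read counts of each RNA species with those of the control reaction. The RNA sequenced was the free fraction, separated by 8% native PAGE after a 10 min equilibration in 50 µL of 1 nM 5′-radiolabelled RNA (7 randomized nucleotides) with increasing concentrations of purified wild-type or mutant RbFox RRM.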

Binder	binding signal
B1	0.00564 KA relative to UGCAUGU
B2	0.0103 KA relative to UGCAUGU
B3	0.0246 KA relative to UGCAUGU
B4	0.0153 KA relative to UGCAUGU
B5	0.0123 KA relative to UGCAUGU
B6	0.0109 KA relative to UGCAUGU
B7	0.0111 KA relative to UGCAUGU
B8	0.0101 KA relative to UGCAUGU
B9	0.0377 KA relative to UGCAUGU
B10	0.0244 KA relative to UGCAUGU
B11	0.033 KA relative to UGCAUGU
B12	0.0187 KA relative to UGCAUGU
B13	0.0115 KA relative to UGCAUGU
B14	0.0197 KA relative to UGCAUGU
B15	0.00883 KA relative to UGCAUGU
B16	0.0317 KA relative to UGCAUGU

Binder	binding signal
B17	0.0294 KA relative to UGCAUGU
B18	0.0216 KA relative to UGCAUGU
B19	0.00954 KA relative to UGCAUGU
B20	0.0151 KA relative to UGCAUGU
B21	0.0064 KA relative to UGCAUGU
B22	0.00931 KA relative to UGCAUGU
B23	0.00552 KA relative to UGCAUGU
B24	0.00144 KA relative to UGCAUGU
B25	0.0238 KA relative to UGCAUGU
B26	0.0369 KA relative to UGCAUGU
B27	0.0276 KA relative to UGCAUGU
B28	0.0149 KA relative to UGCAUGU
B29	0.0467 KA relative to UGCAUGU
B30	0.023 KA relative to UGCAUGU
B31	0.0198 KA relative to UGCAUGU
